Sm TGR block = qHTS Assay for the Inhibitors of Schistosoma Mansoni Peroxiredoxins. purified TGR, DTNB reduction, TNB absorbance 405 nm. Potency, µM (highest dose often 114 µM), for inactives: at the top dose activity change, negative = inhibition, hits mostly inhibitors. actives 3% (n = 360,000). AID 485364, 2010; further: on the % scale 0 is the no-effect control and ±100 the full control effect; nearly all actives have a fitted effect of over 60% in size
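First, TGR (20 nM dispensed) and NADPH were mixed with compound. Second, a 15 min room-temperature incubation followed. Third, further NADPH and then DTNB were added to start the reaction. Finally, TNB absorbance was monitored kinetically.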
Pf growth 96h = Primary qHTS for delayed death inhibitors of the malarial parasite plastid, 96 hour incubation; P. falciparum luciferase reporter growth, 96 h; Potency, µM (top dose mostly 28.7 µM), inactives show at the highest dose activity change, negative = inhibition, actives largely listed as inhibitors; actives 6.9% (n = 320,000); further: on the % scale 0 is the no-effect control and ±100 the full control effect
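Luminescence readout: decreased luciferase signal marks inhibited growth of reporter-expressing P. falciparum in infected red cells (2% hematocrit, 0.05% parasitemia final), exposed to compound two generations (96 h, 37 C, 5% CO2).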
Pf growth 48h = Primary qHTS for delayed death inhibitors of the malarial parasite plastid, 48 hour incubation; P. falciparum luciferase growth in erythrocytes, 48 h; Potency, µM (titrated, usually from 28.7 µM), inactives show at the top dose activity change, negative = inhibition, usual class: inhibitors; actives 5.9% (n = 310,000); AID 504832, 2011; further: on the % scale 0 is the no-effect control and ±100 the full control effect
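First compound was added to culture medium, then infected red cells at 0.1% parasitemia and 2% hematocrit (final). After incubation at 37 C under 5% CO2, luciferase detection reagent was dispensed and light output recorded.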
SARS PLP yeast = qHTS of Yeast-based Assay for SARS-CoV PLP; S. cerevisiae expressing SARS-CoV PLpro, growth rescue; Potency, µM (titrated, usually from 32.9 µM), for inactives: top-dose activity, positive = growth rescue, most hits filed as activators; AID 485353, 2010; actives 0.19% (n = 330,000); calls by dose curve; further: 0% is about no effect; nearly all actives have a fitted effect of over 55% in size
Starred values were filed as active, the others as inactive. Most compounds without a hit are left out; they make up all but 12% or so of the library. Unless noted, the call rests on the fitted dose curve; in most records, active means well fitted curve in the direction sought with a large enough effect; inconclusive means small, poorly fitted or top-dose-only effect, or another doubt; inactive means no such curve, though single readings can be large; an effect the other way counts as inactive or inconclusive. Potency means the concentration at half of the fitted maximal effect.

How did CC(=O)N1CCC2(CC1)OC(=O)C(C)=C2C(=O)Nc1ccccc1C(F)(F)F do in these assays?
Sm TGR block: 7%

How did Cc1cc(C)c(NC(=O)C(C)n2nc(C)c3sc4ccccc4c3c2=O)c(C)c1 (stereo not drawn) do in these assays?
Sm TGR block: -4%

Results for COc1ccccc1CN1C(=O)CN(C2CCCCCC2)C(=O)C1c1ccc(C)cc1 (stereo not drawn) ?
Sm TGR block: 14%

What do the screens show for `CNC(=O)COC(=O)/C=C/c1cn(-c2ccccc2)nc1-c1ccc(C)o1`?
Sm TGR block: inconclusive; Pf growth 96h: 7.4µM*; Pf growth 48h: 12µM*; SARS PLP yeast: 0%

How did CCOc1cc(/C=C(/C#N)c2nc3ccccc3[nH]2)ccc1Oc1ccc([N+](=O)[O-])cn1 do in these assays?
Sm TGR block: -1%; Pf growth 96h: 2.3µM*; Pf growth 48h: inconclusive; SARS PLP yeast: -1%

Results for CCOC(=O)C1=C(COC(=O)c2cc(Br)c(Br)s2)NC(=O)NC1C (stereo not drawn) ?
Sm TGR block: -7%; Pf growth 96h: 5%; Pf growth 48h: 6%; SARS PLP yeast: -7%

Results for CC(=O)N1CCOc2cc(S(=O)(=O)NCc3ccccc3Cl)c(C)cc21 ?
Sm TGR block: -13%

How did CCOC(=O)C1CCN(C(=O)CCc2c(C)nc3c(-c4ccc(F)cc4)c(C)nn3c2C)CC1 do in these assays?
Sm TGR block: 2%; Pf growth 96h: 10µM*; SARS PLP yeast: -4%

How did COC(=O)c1ccccc1NC(=O)CSc1nc2sc3c(c2c(=O)[nH]1)CCCC3 do in these assays?
Sm TGR block: 4%

Results for Cc1ccc(S(=O)(=O)N2Cc3ccccc3CC2C(=O)Nc2cc(C)on2)cc1 (stereo not drawn) ?
Sm TGR block: 0%; Pf growth 96h: 2%; Pf growth 48h: -17%; SARS PLP yeast: -2%

What do the screens show for `CCN(CC)c1ccc(NC(=O)C2CCCN(S(=O)(=O)c3cccnc3)C2)c(C)c1` (stereo not drawn)?
Sm TGR block: -5%; Pf growth 96h: 9.3µM*; SARS PLP yeast: -1%

Results for CC(=O)Nc1ccc(NC(=O)COC(=O)COc2ccc3ccccc3c2)cc1 ?
SARS PLP yeast: -2%

How did CN(CCN1CCc2ccccc2C1)Cc1nc(Cc2ccccc2F)no1 do in these assays?
Sm TGR block: -19%; Pf growth 96h: 10µM*; Pf growth 48h: inconclusive; SARS PLP yeast: 0%

How did O=C(NNc1c2ccccc2nc2ccccc12)c1cccc(O)c1 do in these assays?
Sm TGR block: -1%; Pf growth 96h: inconclusive; Pf growth 48h: 13µM*; SARS PLP yeast: -9%

How did O=C(CSc1ccc(Cl)cc1)Nc1nnc(-c2cccc([N+](=O)[O-])c2)s1 do in these assays?
Sm TGR block: 45µM*; Pf growth 96h: -23%; Pf growth 48h: -9%; SARS PLP yeast: -32%

What do the screens show for `C/C(=N/N=C1/NC(=O)CC(C(=O)Nc2ccccc2)S1)c1cccs1` (stereo not drawn)?
Sm TGR block: -4%; Pf growth 96h: 9.3µM*; Pf growth 48h: 10µM*; SARS PLP yeast: 2%

Results for O=C(CSc1nnc(-c2ccccc2F)o1)NC(=O)Cc1ccccc1 ?
Sm TGR block: -1%; Pf growth 96h: 36%; Pf growth 48h: 21%; SARS PLP yeast: 3%

What do the screens show for `COc1cccc(CNC(=O)CCCCCn2c(=O)[nH]c3cc(OC)c(OC)cc3c2=O)c1`?
Sm TGR block: -10%

What do the screens show for `CCC(=O)N1CCc2cc(S(=O)(=O)N3CCN(c4cc(C)ccc4C)CC3)ccc21`?
Sm TGR block: 18%; Pf growth 96h: 10µM*; Pf growth 48h: -12%; SARS PLP yeast: 8%

How did Cc1ccc(Nc2nc(N)c([N+](=O)[O-])c(NCc3ccco3)n2)cc1 do in these assays?
Sm TGR block: 0%; Pf growth 96h: 12µM*; Pf growth 48h: 0%; SARS PLP yeast: 9%

Bioassay records from PubChem.
